In PubChem BioAssay (NCI):
“And” between values parts separate entries of the source, which are not always exact repeats. Identical values can stand only once. About 79,000 compounds went through this panel and 15% of them were active in at least one assay; those are over-represented in the sample as a whole. Values without a mark were called inactive. The source made the active and inactive calls. Cut-off read from the data, not from the text of the source: active = growth inhibition above about 70%; inactive = the rest. Where a SMILES comes first, the peptide text is derived from it. [ ]: non-standard residue; d: D form. The star is where a group is joined. NMeF = CN[C@@H](Cc1ccccc1)C(=O)O; NMeV = CN[C@H](C(=O)O)C(C)C; Boc = CC(C)(C)OC(=O)*; OBn = c1ccc(CO*)cc1

Assays:
[1] = NCI Yeast Anticancer Drug Screen. Data for the rad50 strain (AID 155);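 note: 0% = growth of vehicle-only cultures of the same strain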; conditions: S. cerevisiae rad50 strain growth inhibition, stronger effect = higher value; at 50.0 µM unless noted
Outline: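 Relative growth inhibition (compound vs vehicle) was measured in yeast with a defined repair-gene alteration.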

[2] = NCI Yeast Anticancer Drug Screen. Data for the mec2-1 strain (AID 157); conditions: S. cerevisiae mec2-1 strain, stronger effect = higher value; at 50.0 µM unless noted
Outline: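 Strain: mec2-1 (DNA repair/cell cycle alteration). Compound exposure, then growth measured; inhibition expressed relative to vehicle.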

[3] = NCI Yeast Anticancer Drug Screen. Data for the sgs1 mgt1 strain (AID 161);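 note: 0% = growth of cultures given vehicle only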; conditions: S. cerevisiae sgs1 mgt1 strain, stronger effect = higher value; at 50.0 µM unless noted
Outline: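 Read-out: growth inhibition vs vehicle controls. Cells: mutant yeast strain deficient in DNA damage repair.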

[4] = NCI Yeast Anticancer Drug Screen. Data for the cln2 rad14 strain (AID 165);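 note: 0% = growth equal to vehicle treated cultures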; conditions: S. cerevisiae cln2 rad14 strain, stronger effect = higher value; at 50.0 µM unless noted
Outline: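 Compounds are applied to the cln2 rad14 yeast strain, and growth is then compared with that of vehicle-treated cultures to give inhibition.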

[5] = NCI Yeast Anticancer Drug Screen. Data for the bub3 strain (AID 167); conditions: S. cerevisiae bub3 mutant strain, stronger effect = higher value; at 50.0 µM unless noted
Outline: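 Screening used yeast with an engineered genetic alteration affecting cell cycle control. Compound-exposed cultures were compared with vehicle cultures, and reduced growth was taken as inhibition.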

[6] = NCI Yeast Anticancer Drug Screen. Data for the mlh1 rad18 strain (AID 175); conditions: S. cerevisiae mlh1 rad18 strain growth inhibition, stronger effect = higher value; at 50.0 µM unless noted
Outline: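 Read-out is yeast growth inhibition, calculated against vehicle-only controls. The compound was applied to a strain engineered with DNA damage repair alterations.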

SMILES	growth inhibition [1]	growth inhibition [2]	growth inhibition [3]	growth inhibition [4]	growth inhibition [5]	growth inhibition [6]
COc1ccc(C=Nc2ccccc2C(=O)O)cc1	0.2%	7.1%	0.65%	-41.9%	24.3%	5.9%
O=C(Cc1csc2ccccc12)NCC1CC1	-17.4%	-19.1%	-0.45%	2.45%	11%	-3.55%
COC(=O)CCCCC(=O)OC	35.9%	-0.3%	15.1%	-1.9%	-9%	13.4%
CC1SCc2nc3ccccc3n21 (stereo unspecified)	2.25%	-10.8%	27.9%	12.1%	5.7%	-35.5%
[N-]=[N+]=C(C(=O)CN1CCCC1=O)S(=O)(=O)c1ccccc1	10.4%	-6.4%	-6.55%	9.1%	-2.85%	16.2%
CCCn1c(C)nc2c([N+](=O)[O-])cc(C)cc21	-4.2%	-14.8%	-12.9%	-34.2%	13.4%	-4.8%
O=C1NCC2(CCNCC2)N1	-10.3%	16.7%	6.45%	15.6%	11.1%	-70.6%
Cc1cc(=O)[nH]c(NN2C(Cl)C(=O)C2c2ccccc2O)n1 (stereo unspecified)	16.4%	-31.5%	13.3%	2.95%	-9.3%	-13.8%
CCOC(=O)C(C)NC(=O)NC12CC3CC(CC(F)(C3)C1)C2 (stereo unspecified)	31.3%	10.6%	3.1%	6.35%	8.45%	-0.2%
CN(C)C(=S)/N=c1\ssc(=S)n1Cc1ccccn1	3.05%	-11.9%	1.8%	22.1%	-9.55%	-10.9%
Clc1ccc(C(=Nc2ccccc2)C(Nc2ccccc2)c2ccc(Cl)cc2)cc1 (stereo unspecified)	4.75%	-5.15%	17.8%	8.75%	3.8%	19.4%
CCOC(=O)c1[nH]c(=S)n(C)c1C(=O)OCC	-12.9%	6.75%	29.1%	-33%	8.1%	0.55%
Cc1nc2c3c(ccc2[nH]c1=O)C(=O)c1ccccc1C3=O	19.4%	11.6%	17.7%	16.9%	13.9%	38.2%
O=C(NC12CC3CC(CC(C3)C1)C2)C(=O)c1c[nH]c2ccc(Cl)cc12	-9.15%	-10.6%	-4.1%	21.8%	8.5%	-9.15%
Cn1c2ccccc2c2c3c(ccc21)C(=O)N(c1ccccc1)C3=O	11.7%	-4.7%	12.9%	-3.5%	12.4%	2.95%
O=C1OC(=O)c2c1nc1ccccc1c2-c1ccccc1	-31.5%	-3.9%	9.35%	26%	-6.15%	23.6%
CCOc1cc(C=O)c2c(ccc3ccc(OC)c(OC)c32)c1OC	86.5% (active)	90.8% (active)	84.7% (active)	83.5% (active)	82.4% (active)	-11.8%
Nc1sc(=S)[nH]c1-c1ccccc1	20.1%	10.7%	-24.9%	-30.8%	-11%	11.1%
CCCc1ccc(C)c(Br)c1	26.4%	15.8%	0.9%	-9.95%	1.3%	3.3%
CC(C)[C@@H](C(=O)N1CCC[C@H]1C(=O)OCc1ccccc1)N(C)C(=O)[C@H](C(C)C)N(C)C(=O)[C@H](Cc1ccccc1)N(C)C(=O)[C@H](NC(=O)OC(C)(C)C)C(C)C (Boc-[dV][NMeF][NMeV][NMeV]P-OBn)	-41.9%	-42.1%	-38.2%	-38.1%	-42.6%	-36.3%
CC(C)CC(Br)C(=O)NCC(=O)O (stereo unspecified)	-25.1% and 5.2%	-55.1% and -6.55%	-27.9%	8.5%	-24.1%	-11% and -4.8%

SMILES	growth inhibition [1]	growth inhibition [2]	growth inhibition [3]	growth inhibition [4]	growth inhibition [5]	growth inhibition [6]
CCOC(=O)c1nc(N)nc(N)c1-c1ccc(Cl)cc1	3.6%	10.7%	-3.4%	-4.9%	15.6%	-1.2%
CC1(C)CC[C@]2(C(=O)O)CCC3(C)C(=CCC4[C@@]5(C)CC[C@H](OC6OCC(O)C(O)C6OC6OC(CO)C(O)C(O)C6O)C(C)(C)C5CC[C@]43C)C2C1 (stereo partly specified)	84.8% (active)	85.2% (active)	89.8% (active)	87.7% (active)	88.5% (active)	87.5% (active)
Cc1ccc2nc(C=Nc3ccccc3Cl)cc(C)c2c1	-7.4%	-5.85%	-9.3%	17.8%	-4.45%	3.2%
Cc1cc(S(=O)(=O)Nc2n[nH]c(N)n2)c(S)cc1Cl	11.4%	7.45%	-6.65%	-4.6%	1.1%	12.8%
CCOc1ccc([N+](=O)[O-])cc1[N+](=O)[O-]	43.3%	2.1%	-11.3%	-55.5%	-25.6%	-2.6%
CC(O)C(O)CC(/C=N/NC(=O)c1ccccc1)=N/NC(=O)c1ccccc1 (stereo unspecified)	3.55%	4.25%	-14.6%	-7.55%	-0.75%	2.8%
O=[N+]([O-])c1ccc(CS(=O)Cc2ccccc2)cc1 (stereo unspecified)	10.9%	-18.6%	1.35%	0.05%	6.75%	31.7%
CCN(CCOC)C(C)=O	2.15%	2.25%	17.6%	-1.75%	-0.45%	-3.05%
O=C(/C(Cl)=N/O)c1ccc(O)c(O)c1	30.3%	14.8%	18.2%	24.6%	47.2%	19.9%
Cc1c(CC#N)cc(C)c2c3c([nH]c12)-c1ccccc1CC3	35.5%	35.2%	44%	11.8%	37.5%	18.9%
CCOC(=O)C(Sc1ccc(C)cc1)C(Sc1ccc(C)cc1)C(=O)OCC (stereo unspecified)	0.6%	-6.6%	11.2%	-17.3%	-0.3%	-0.75%
BrC(Br)(Br)Br	74% (active)	12.6%	31.8%	-19.6%	27.4%	57.2%
COC1OC(CO)C(O)C1OS(C)(=O)=O (stereo unspecified)	-11.7%	-4.25%	-10.3%	-1.2%	-4.45%	-8.3%
CC(=O)N(C(C)=O)N1C(=O)CSC1=S	-11.1%	-35%	-21.8%	-3.4%	17.4%	-7.2%
CCSc1nc2n(c(=S)n1)CCN2C	15.4%	-3.5%	13.8%	6.5%	22.6%	18.2%
C/C(=N\NS(=O)(=O)c1ccc(C)cc1)c1cccs1	-3.9%	7.1%	6.4%	4.2%	10.2%	12.6%
CCOC(=O)c1ccc(Cn2c(C)cc(=O)n(Cc3ccc(C(=O)OCC)cc3)c2=O)cc1	0.25%	-14.1%	-9.9%	-27.6%	4.05%	-7.7%
O=C1CN(C2OC(CO)C(O)C2O)C(=O)NC1=O (stereo unspecified)	41.8%	14.2%	55.2%	-11.2%	9.15%	24.4%
O=C(OC1OCC(OCc2ccccc2)C(OCc2ccccc2)C1OCc1ccccc1)c1ccccc1 (stereo unspecified)	22.6%	-21.5%	-3.9%	-24.3%	-4.2%	-9.15%
O=C1c2cccc3c([N+](=O)[O-])ccc(c23)C(=O)N1Cc1cccnc1	99.3% (active)	99.7% (active)	99.5% (active)	99.3% (active)	99.3% (active)	99.4% (active)
